In PubChem BioAssay (EPA / NIEHS):
Calls of active or inactive are those of the source. The calls were made as follows: active = hit-call score of the fitted dose curve at least 0.9, where 1 is the maximum; inactive = score below 0.9.

Each compound was assayed against Transcriptional activator Myb (Homo sapiens) (UniProt P10242) (assay: ATG_Myb_CIS: Attagene CIS-FACTORIAL HepG2 Assay for human Myeloblastosis (Myb) Proto-Oncogene Transcription Factor (AID 2282986)). Settings: HepG2 Attagene CIS-FACTORIAL Myb reporter transcription; actives raise or lower the signal.
Method: ATG_CIS is a cell-based, multiplexed-readout assay that uses HepG2, a human liver cell line, with measurements taken at 24 hours after chemical dosing in a 24-well plate.ATG_Myb_CIS is one of 52 assay component(s) measured or calculated from the ATG_CIS assay. It is designed to make measurements of mRNA induction, a form of inducible reporter, as detected with fluorescence intensity signals by Reverse transcription polymerase chain reaction (RT-PCR) and Capillary electrophoresis technology.Data from the assay component ATG_Myb_CIS was analyzed into 1 assay endpoint. This assay endpoint, ATG_Myb_CIS, was analyzed with bidirectional fitting relative to DMSO as the negative control and baseline of activity. Using a type of inducible reporter, measures of mRNA for gain or loss-of-signal activity can be used to understand the reporter gene at the transcription factor-level as they relate to the gene MYB. Furthermore, this assay endpoint can be referred to as a primary readout, because this assay has produced multiple assay endpoints where this one serves a reporter gene function. To generalize the intended target to other relatable targets, this assay endpoint is annotated to the dna binding intended target family, where the subfamily is MYB proteins.
Human liver HepG2 cells are transiently transfected with multiple reporter transcription units (MRTUs) in 6-well plates using FuGene 6 reagent (Roche; 3 ml FuGene/1 mg DNA). The MRTU constructs are regulated by a cis-regulating element (promoter). […] A major difference between the CIS and TRANS system is that in CIS activities of endogenous TFs are measured, whereas the TRANS assay evaluates changes in activities of exogenous, chimeric NR-Gal4 proteins. […] At the end of 24 hour incubation, total RNA was isolated using TriZol reagent (Invitrogen). The isolated RNA is then reverse-transcribed using oligo(dT) primer and Mo-MLV reverse transcriptase (Invitrogen) with DNAse I (Ambion) treatment for 30 min. The one-tenth of the produced cDNA was amplified by PCR using Taq DNA polymerase (Invitrogen) and two reporter sequence-specific primers. The PCR products were fluorescently labeled by primer extension with 6-arboxyfluorescein (6-FAM) 5'-labeled reporter sequence-specific primer (2 min at 95 C, 20 s at 68 C and 10 min at 72 C) and these products were digested with 5U of HpaI (New England Biolabs) for 2h at 37 C. The fragments were purified using Qiaquick PCR columns (Qiagen), analyzed on an ABI 3130xL genetic analyzer (Applied Biosystems) with peak positions identified by using a set of X-rhodamine (ROX)-labeled MapMarker1000 molecular weight standards (BioVentures). The raw capillary electrophoresis data was processed using Attagraph software (Attagene).

Transcriptional activator Myb (Homo sapiens), sequence (P10242 whole entry, looked up): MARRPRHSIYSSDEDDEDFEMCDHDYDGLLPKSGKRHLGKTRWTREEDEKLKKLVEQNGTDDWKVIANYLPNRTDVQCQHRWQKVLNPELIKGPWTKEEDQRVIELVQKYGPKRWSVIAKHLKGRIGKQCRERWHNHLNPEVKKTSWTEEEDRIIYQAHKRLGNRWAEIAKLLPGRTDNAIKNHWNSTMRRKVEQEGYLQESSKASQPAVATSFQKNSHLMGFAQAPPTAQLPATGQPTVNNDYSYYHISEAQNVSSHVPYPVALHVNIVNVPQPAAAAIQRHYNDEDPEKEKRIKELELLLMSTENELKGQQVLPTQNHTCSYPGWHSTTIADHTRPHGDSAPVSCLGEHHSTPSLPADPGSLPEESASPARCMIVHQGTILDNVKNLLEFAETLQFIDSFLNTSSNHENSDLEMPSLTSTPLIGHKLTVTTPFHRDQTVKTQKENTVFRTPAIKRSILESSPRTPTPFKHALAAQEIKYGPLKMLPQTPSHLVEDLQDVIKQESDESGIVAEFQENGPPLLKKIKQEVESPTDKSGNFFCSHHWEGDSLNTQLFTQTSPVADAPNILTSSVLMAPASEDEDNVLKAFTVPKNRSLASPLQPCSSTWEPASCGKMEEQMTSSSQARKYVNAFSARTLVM

Row | SMILES | outcome
1 | C=CC(=O)NC(C)(C)CS(=O)(=O)O | inactive
2 | CC(C)=CCC/C(C)=C\C#N | inactive
3 | C[Si](C)(CCCN)O[Si](C)(C)CCCN | inactive
4 | C=C(C)[C@@H]1CCC2=CCC[C@@H](C)[C@]2(C)C1 | inactive
5 | CC1=CC[C@H]2C[C@@H]1C2(C)C | inactive
6 | C[Si](C)O[Si](C)(C)O[Si](C)(C)O[Si](C)C | inactive
7 | CC=C1CC2C=CC1C2 (stereo not given) | inactive
8 | C[C@]12CCC(=O)C=C1CC[C@@H]1[C@@H]2C(=O)C[C@@]2(C)[C@H]1CC[C@]2(O)C(=O)CO | inactive
9 | CCN(Cc1cccc(S(=O)(=O)O)c1)c1ccc(C(=C2C=CC(=[N+](CC)Cc3cccc(S(=O)(=O)[O-])c3)C=C2)c2ccccc2)cc1 | inactive
10 | CC(=O)c1ccc2c(c1)CCCC2 | inactive
11 | COC(=O)c1c(C)cc(O)c(C)c1O | inactive
12 | SCCc1cnccn1 | inactive
13 | ON(Cc1ccccc1)Cc1ccccc1 | inactive
14 | CC(=O)Oc1ccc(C)cc1 | inactive
15 | O=C(C=Cc1ccccc1)OCc1ccccc1 | inactive
16 | CC(=O)C=CC1C(C)=CCC(C)C1(C)C (stereo not given) | inactive
17 | O=C(Nc1ccccc1)c1ccccc1O | inactive
18 | O=S(=O)(O)c1ccccc1C=Cc1ccc(-c2ccc(C=Cc3ccccc3S(=O)(=O)O)cc2)cc1 | inactive
19 | CCN(CC)c1ccc(C(=O)c2ccccc2C(=O)O)c(O)c1 | inactive
20 | O=c1cc[nH]c(=S)[nH]1 | inactive

Row | SMILES | outcome
21 | CCCCCc1ccc(Cl)cc1 | inactive
22 | CCCCCCCCCCOS(=O)(=O)O | inactive
23 | CCCCCCCOC(=O)CCC | inactive
24 | CC=CC(=O)N(CC)c1ccccc1C | inactive
25 | CNC(=S)N(C)C | inactive
26 | CC(=O)OC1C2(C)CCC(C2)C1(C)C (stereo not given) | inactive
27 | [Cl][In]([Cl])[Cl] | inactive
28 | Nc1ccc(N)c(Cl)c1 | inactive
29 | CC(C)c1ccc(C=O)cc1 | inactive
30 | Nc1ccc(N=Nc2ccccc2)c(N)n1 | inactive
31 | CCCCCCCCO[C@@H]1O[C@H](CO)[C@@H](O)[C@H](O)[C@H]1O | inactive
32 | CC1=Nc2ccc3ccccc3c2C1(C)C | inactive
33 | O=C(O)CC(C(=O)O)C(CC(=O)O)C(=O)O (stereo not given) | inactive
34 | CCC(=O)Oc1ccc(/C(CC)=C(\CC)c2ccc(OC(=O)CC)cc2)cc1 | inactive
35 | CC(C)=CCC[C@H](C)CCO | inactive
36 | CC[C@H]1OC(=O)[C@H](C)[C@@H](O[C@H]2C[C@@](C)(OC)[C@@H](O)[C@H](C)O2)[C@H](C)[C@@H](O[C@@H]2O[C@H](C)C[C@H](N(C)C)[C@H]2O)[C@](C)(O)C[C@@H](C)C(=NOCOCCOC)[C@H](C)[C@@H](O)[C@]1(C)O | inactive
37 | Nc1ccc(Cl)cc1Cl | inactive
38 | CCOC(=O)CC | inactive
39 | O=C(O)c1cc(Cl)cc([N+](=O)[O-])c1Cl | inactive
40 | C=CC(C)(CCC=C(C)C)OC(=O)C(C)C (stereo not given) | inactive
